Assay outcomes (PubChem)
NLRP3 yeast inh: blocks the NALP3 inflammasome reconstituted in yeast; Yeast reconstituted NLRP3/ASC/caspase-1, beta-gal luminescence, 24 h; inhibition, % at 10 µM; 330,000 compounds, 0.39% hits; AID 2825;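 active = inhibition of 50% or more; inactive = inhibition below 50%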;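 also: plate controls were induced DMSO wells for no effect and uninduced yeast grown without galactose for full effect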
tim10-1 inh: tim10-1 yeast growth inhibition; S. cerevisiae tim10-1 ts strain growth, BacTiter-Glo, 24 h; inhibition, % at 20 µM; 330,000 compounds, 2.2% hits; AID 463190;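 active = inhibition of at least 40%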;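 also: mutant grown at 25 °C; 0% = DMSO wells with yeast and 100% = wells holding no yeast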
TIM10 inh: growth inhibitors of TIM10 yeast strain; S. cerevisiae TIM10 strain growth, BacTiter-Glo luminescence, 24 h; inhibition, % at 10 µM; 330,000 compounds, 1.4% hits; AID 463195;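 active = inhibition of 40% or more at the single tested concentration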;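 also: wild-type TIM10 isogenic control strain grown at permissive 25 °C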
tim23-1 inh: growth inhibitors of tim23-1 mutant yeast. S. cerevisiae tim23-1 growth, BacTiter-Glo luminescence, 24 h. inhibition, % at 20 µM. 330,000 compounds, 1.3% hits;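 active = growth inhibition of the mutant yeast at or above 50%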;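 also: temperature-sensitive mutant grown at 25 °C; plate controls were DMSO-treated mutant yeast for no effect and medium wells lacking yeast for full effect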
NALP1 inh: inhibitors of NALP1 inflammasome in yeast. AID 2071. S. cerevisiae NALP1/ASC/caspase-1 growth, X-gal OD620, 72 h. 280,000 compounds, 0.61% hits. inhibition, % at 10 µM; in the data active = inhibition mostly above about 24%, no sharp cut-off; inactive = mostly below about 32%
PfHsp90 set2: inhibits growth of yeast expressing Plasmodium falciparum Hsp90 | S. cerevisiae expressing PfHsp90, BacTiter-Glo ATP, 48 h; yeast lacking PDR1 and PDR3 efflux regulators | 310,000 compounds, 0.32% hits | AID 504621 | inhibition, % at 9.4 µM;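 active = every replicate shows inhibition above about 80%, whatever the replicate mean, limit read from the data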;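 also: 0% = DMSO neutral controls and 100% = 20 µM radicicol positive controls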
tim10-1 conf: tim10-1 yeast growth inhibition, confirmed | inhibition, % at 20 µM | 7,400 compounds, 56% hits | shares compounds with tim10-1 inh | S. cerevisiae tim10-1 ts strain growth, BacTiter-Glo, 24 h;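 active = inhibition of yeast growth at or above a set limit in either of two repeat tests at 20 µM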;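 also: tim10-1 mutant grown at permissive 25 °C to find synthetic lethal compounds; 0% = DMSO yeast wells and 100% = medium wells without yeast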
The depositor's hits bear a star; · = no result shown. This is a sample that favours compounds with a hit; in the whole collection about 4.1% have one here.

SMILES	NLRP3 yeast inh	tim10-1 inh	TIM10 inh	tim23-1 inh	NALP1 inh	PfHsp90 set2	tim10-1 conf
COc1ccc(-c2cn3nc(SCC(=O)NCC4CCCO4)ccc3n2)cc1 (stereo not drawn)	8.7	17.7	7.3	15.7	5.4	-7.8	·
COc1ccccc1CNC(=O)COC(=O)c1cc(=O)c2ccccc2o1	4.8	0.3	5.7	6.6	·	2.3	·
CCC1Sc2ccc(S(=O)(=O)N3CCN(c4ccccc4)CC3)cc2NC1=O (stereo not drawn)	21.4	14.9	16.3	18.3	22.0	-4.3	·
CCCC/C(O)=C1\C(=O)CC(C)(C)CC1=Nc1ccccc1OC	-36.4	41.2*	26.2	30.9	10.4	22.8	25.5
O=C(c1ccc2nc(-c3ccco3)c(-c3ccco3)nc2c1)N1CCN(c2ccccc2)CC1	30.7	41.9*	18.7	14.7	9.5	-44.7	32.6*
COc1cc(/C=C/c2nnc3c4ccccc4ncn23)cc(OC)c1OC	0.3	43.9*	25.1	25.0	22.7	19.0	23.1
O=C(Nc1ccccc1)C1CC2CCC1C2 (stereo not drawn)	4.7	-5.5	6.4	21.2	24.5	-5.0	·
CS(=O)(=O)c1ccccc1C(=O)N(CCC1=CCCCC1)c1c(N)n(Cc2ccccc2)c(=O)[nH]c1=O	4.7	15.2	12.1	18.7	·	·	·
O=C(Nc1c(Cl)ccc2nsnc12)c1ccc([N+](=O)[O-])o1	27.8	51.6*	28.1	40.6	27.3	-6.0	33.4*
Cc1ccc(S(=O)(=O)CC(CN2CCCCC2)N2CCCCC2)cc1 (stereo not drawn)	·	·	·	·	-6.7	4.2	·
c1csc(C2Nc3ccccc3-c3nc4ccccc4n32)c1 (stereo not drawn)	3.6	37.6	21.6	33.9	67.8	-15.4	·
CCOc1ccc(N(CC(=O)N2CCOCC2)S(=O)(=O)c2ccc(SC)cc2)cc1	11.5	-5.6	8.7	12.5	12.9	-0.5	·
O=[N+]([O-])c1ccc(N=NNc2ccccc2)cc1	-36.5	41.6*	14.2	26.3	-2.3	-3.0	34.5*
O=C(NCCn1ccc2ccccc21)c1ccc(S(=O)(=O)N2CCCCC2)cc1	-10.1	41.0*	20.2	34.2	·	8.1	27.4
BrC(=C\c1ccccc1)/C=N/Nc1nc2ccccc2[nH]1	4.5	54.3*	35.8	43.6	10.2	31.4	32.4*
C=CCNC(=O)/C(C#N)=C/c1ccccc1OCc1ccc(C(=O)OC)cc1	14.5	44.5*	30.6	44.8	18.8	15.0	27.2
CCCC(=O)Nc1ccc(C(=O)/C=C/c2ccc(SC)cc2)cc1	9.3	44.8*	28.9	41.7	-0.2	-8.4	33.9*
S=c1nc(C2CCCCC2)n(-c2ccccc2)[nH]1	-20.0	44.1*	34.4	30.3	4.6	-27.7	24.7
O=C(C[C@@H]1C/C=C/CC[C@H](Cc2ccc(F)cc2)C(=O)OCCNC1=O)N[C@H](CO)Cc1ccccc1	-6.4	-2.3	6.0	16.1	·	-9.8	·
Cc1cccc(/C=C2\Sc3ccc(C(=O)N4CCOCC4)cc3N(C)C2=O)c1	19.5	17.3	-1.6	9.6	6.6	6.0	·
N/C(=N\OC(=O)c1cccc2ccccc12)c1ccncc1	-7.1	48.9*	29.4	28.3	0.3	-21.8	39.5*
N#Cc1c(-c2ccccc2)nc(SCc2cccc(Cl)c2)[nH]c1=O	10.5	42.1*	17.5	33.3	-6.6	-32.9	27.1
CN(CC(=O)Nc1ccc(F)cc1)C(=O)c1ccc(OCc2ccccc2)cc1	8.0	-1.1	-5.0	-5.0	·	8.2	·
Nc1nc(Cl)cc(N2CCC(c3cc(-c4ccc(Cl)cc4)n[nH]3)CC2)n1	7.6	84.4*	35.4	48.4	-12.4	-32.1	73.0*
N#CCCCSc1nnc(CSc2nc3ccccc3s2)n1-c1ccccc1	14.8	29.1	19.6	16.8	6.6	2.6	·
SMILES	NLRP3 yeast inh	tim10-1 inh	TIM10 inh	tim23-1 inh	NALP1 inh	PfHsp90 set2	tim10-1 conf
CCC(C)(C)C1CCc2[nH]nc(C(=O)NCc3ccc(OC)cc3)c2C1 (stereo not drawn)	10.9	18.7	-0.2	31.5	·	-18.7	·
COc1ccc(-c2cc(=O)n(-c3ccc([N+](=O)[O-])cc3)[nH]2)cc1	17.2	50.5*	28.8	28.4	21.2	48.8	38.0*
Cc1ccc(C)c(S(=O)(=O)NCCC(=O)N2CCCC(C(N)=O)C2)c1 (stereo not drawn)	6.4	-13.4	0.5	-7.6	·	2.8	·
C/C(=N\Nc1nc(C)cc(-c2ccccc2)n1)c1ccc(F)cc1	33.3	5.3	1.4	5.2	3.7	-4.8	·
OC(CN1CCCCC1)c1ccc2c3c(cccc13)CC2 (stereo not drawn)	·	·	·	·	·	-12.9	·
CCN(CC)S(=O)(=O)c1ccc(OCC2CCCCO2)c([N+](=O)[O-])c1 (stereo not drawn)	6.0	12.9	-10.2	17.3	16.1	31.6	·
COc1ccc(CC(=O)NCCc2ccc(Cl)cc2Cl)cc1	6.3	40.3*	-20.9	27.5	-2.8	-13.7	17.4
COc1ccc(-c2c[n+]3c4n2CCCCC4=C(c2ccccc2)C3)cc1	6.0	44.6*	35.7	37.5	11.5	·	17.2
CC1CCC2C(=O)N(c3ccccc3OC(=O)c3ccccc3)C(=O)C2C1 (stereo not drawn)	-10.4	28.4	10.2	35.4	2.8	·	·
CCOc1ccccc1C(=O)NCC(=O)NCCCSc1ccccc1	8.0	16.2	4.2	19.5	0.6	17.0	·
CCCC[C@@H]1CNC(=S)N1CCC12CC3CC(CC(C3)C1)C2	20.6	41.5*	9.7	36.2	-4.0	0.0	15.5
COc1ccc(CNCC(=O)Nc2cccc(S(N)(=O)=O)c2)cc1	1.1	3.3	7.3	5.1	0.3	-15.1	·
Cc1cc(OCc2cc(C(=O)NC(C)c3c(C)nn(C)c3C)no2)cc(C)c1Cl (stereo not drawn)	16.8	45.8*	8.1	32.4	-2.7	-1.9	15.3
Brc1cc(Br)c2ncnc(N3CCCCC3)c2c1	-15.3	45.7*	2.4	47.5	-14.9	-4.2	12.4
Cc1ccc(-n2nc3cc(C)c(N)cc3n2)cc1	2.3	40.9*	24.4	20.9	10.0	-8.0	19.6
Cc1ccc(C2CC2C(=O)NNC(=S)Nc2ccc(Cl)cc2)cc1 (stereo not drawn)	8.0	46.5*	6.8	4.0	10.5	11.1	31.4
CCOC(=O)c1c(C)[nH]c(C(=O)Nc2ccc3c(c2)OCO3)c1C	28.8	42.9*	38.6	45.1	15.5	·	31.7*
